Assay outcomes (PubChem BioAssay)
A549 tox = Nrf2 qHTS screen for inhibitors: counterscreen for cytotoxicity. A549 ARE-Fluc cells, CellTiter-Fluor viability, 18-24 h. Potency, µM (titrated, usually from 46 µM), hits mostly inhibitors. 390,000 compounds, 0.16% hits. AID 504648, 2011
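A549 ARE_Fluc cells in 5% FBS OPTI-MEM were exposed to compounds in concentration-response for 18-24 h at 37 deg C. Viability was read by CellTiter-Fluor fluorescence (Ex 405/Em 525) after 30 min, before the luciferase read.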
TSG101-PTAP inh = qHTS Assay for Iinhibitors of HIV-1 Budding by Blocking the Interaction of PTAP/TSG101 | 340,000 tested, under 10 active | Potency, µM (titrated, usually from 115 µM), most hits filed as inhibitors | Tumor susceptibility gene 101 protein (Homo sapiens), Q99816 | Fluorescence polarization, FITC-PTAP peptide / Tsg101 binding | AID 493005, 2010; active = well fitted inhibition curve with a large enough effect in the main read-out, with a control signal flat, not every such curve was filed as active; inconclusive = small, poorly fitted or top-dose-only effect, or effect the other way, or a change in a side signal; inactive = no such curve, though single readings can be large or run the other way
Target sequence (Q99816 whole entry, looked up): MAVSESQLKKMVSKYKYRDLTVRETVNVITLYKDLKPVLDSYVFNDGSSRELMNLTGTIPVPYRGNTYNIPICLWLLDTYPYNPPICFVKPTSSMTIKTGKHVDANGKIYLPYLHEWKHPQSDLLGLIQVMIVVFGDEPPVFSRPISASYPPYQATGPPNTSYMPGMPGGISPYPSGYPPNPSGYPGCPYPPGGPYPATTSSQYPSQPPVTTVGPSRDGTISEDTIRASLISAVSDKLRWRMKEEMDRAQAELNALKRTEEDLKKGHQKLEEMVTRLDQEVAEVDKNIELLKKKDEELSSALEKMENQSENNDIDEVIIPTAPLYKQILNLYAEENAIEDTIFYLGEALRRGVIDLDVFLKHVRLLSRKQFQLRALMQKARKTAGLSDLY
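Steps: Tsg101 binding domain dispensed (10 uM final), compounds pinned in DMSO, FITC-labeled PTAP-motif peptide added (50 nM final); after 20 min binding at room temperature, polarization measured.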
Nrf2 inh = Nrf2 qHTS screen for inhibitors; A549 ARE-Fluc reporter, luciferase luminescence, 18-24 h; Potency, µM (series often up to 46 µM), hits mostly inhibitors; 360,000 compounds, 2.1% hits; also: nearly all actives have a fitted effect of over 60% in size
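Nrf2 function is reported as luminescence of an ARE-controlled luciferase in A549 cells. Compounds were tested at several concentrations, and a CellTiter-Fluor read on the same wells flagged cytotoxicity.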
Nrf2 activator = qHTS of Nrf2 Activators | Potency, µM (top dose mostly 46.1 µM), most hits filed as activators | 410,000 compounds, 0.31% hits | AREc32 ARE-luciferase reporter (MCF7-derived line), luminescence, 24 h | AID 624171, 2012; also: nearly all actives have a fitted effect of over 65% in size
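Luciferase luminescence (Steady-Glo, 30 min at room temperature) served as the read-out of ARE activation in AREc32 cells treated with compounds for 24 hr at 37 deg C.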
miR-21 reporter = qHTS Assay for Modulators of miRNAs and/orActivators of miR-21; 340,000 tested, under 10 active; Potency, µM (highest dose often 38.3 µM), usual class: activators; HeLa miR-21 FLuc reporter, luciferase, 48 h;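 also: miR-21 action dims this reporter so a rising signal means less miR-21 action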
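Luminescence from a firefly luciferase reporter carrying a miR-21 binding site downstream, stably expressed under a CMV promoter in HeLa cells that make miR-21 endogenously, reports miRNA modulation after 48 h compound exposure up to approximately 40uM final.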
GRP78 ERSR act = qHTS for Inducers of the Endoplasmic Reticulum Stress Response (ERSR) in Human Glioma: qHTS; Potency, µM, usual class: activators; AID 602332, 2012; U87-MG GRP78 promoter luciferase reporter, 16 h; 420,000 compounds, 0.02% hits; also: series mostly up to about 76 µM; nearly all actives have a fitted effect of over 35% in size
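ERSR induction read as luciferase luminescence (Bright-Glo, 10 min at room temperature) in stably transfected human U87-MG glioma cells exposed to compounds for 16 h, using GRP78 as sensor.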
Numbers stand for hits; n = inactive; u = inconclusive; x = no result given. Rows were chosen to be rich in hits. Some 2.1% of all compounds tested hit in one or more screens of this group. Unless noted, calls follow the shape of the dose curve; as a rule, active = well fitted curve in the direction sought with a large enough effect; inconclusive = small, poorly fitted or top-dose-only effect, or another doubt; inactive = no such curve, though single readings can be large; an effect the other way counts as inactive or inconclusive.

SMILES	A549 tox	TSG101-PTAP inh	Nrf2 inh	Nrf2 activator	miR-21 reporter	GRP78 ERSR act
O=C(Nc1cccc2c(=O)cc(-c3nn[nH]n3)oc12)c1ccc(OCCCCc2ccccc2)cc1	x	x	x	x	x	n
CC(C)Oc1ccc(C(=O)OC(C)C(=O)NC2CCCCC2C)cc1 (configuration not stated)	n	n	n	n	n	n
Cc1ccc(/C=C2\SC(=S)N(CCCC(=O)Nc3ccccn3)C2=O)cc1	u	n	2.31µM	n	u	n
COc1ccc(-c2cc(C)no2)cc1S(=O)(=O)Nc1cccc(C(F)(F)F)c1	n	x	18µM	n	n	n
COc1ccccc1OCC(=O)c1[nH]c(C)c(C(C)=O)c1C	n	n	5.2µM	n	n	n
C/C(=N\Nc1nc2ccccc2nc1C)c1ccccc1O	n	n	n	n	n	n
CN(C)C(=O)c1ccc(NC(=O)COC(=O)C2(c3ccccc3)CCCC2)cc1	n	n	16µM	n	x	n
Cc1cc(C(=O)OCC(=O)N2CC(=O)Nc3ccccc32)c(C)n1-c1ccccc1	n	n	u	n	n	n
Cc1cc(C)nc(NC(=O)c2cccs2)n1	n	n	n	n	n	n
COc1ccc(CCNC(=O)c2ccc3nc(-c4ccco4)c(-c4ccco4)nc3c2)cc1OC	n	n	23µM	n	n	n
CCOC(=O)c1cccc(NC(=O)c2ccc(NC(=O)c3ccco3)cc2)c1	n	n	21µM	n	n	n
CCCN1CNc2c(c(=O)[nH]c(=S)n2CCc2ccccc2OC)C1	n	x	n	x	x	x
CC(O)(COc1ccccc1)c1ccc2c(c1)CN(Cc1ccc3nsnc3c1)CCO2 (configuration not stated)	x	x	x	x	x	n
Cc1ccc(/C=C2\SC(=S)N(CCCC(=O)Nc3ccccc3C(=O)O)C2=O)cc1	n	n	14.6µM	n	n	n
COc1cc(/C=C2\CC/C(=C\c3cc(OC)c(O)c(OC)c3)C2=O)cc(OC)c1O	u	n	16µM	n	n	n
COc1ccc(/C=C2/CCc3ccccc3C2=O)cc1OC	n	n	23µM	u	n	n
Cc1cc2c(s1)c1cnn(Cc3ccccc3Cl)c(=O)c1n2C	n	x	n	x	x	x
O=C1c2ccccc2C(=O)N1c1ccc2ccccc2n1	n	x	n	x	x	x
O=C(Nc1ccccc1)c1cccc(NC(=O)c2ccco2)c1	n	n	u	n	x	n
COc1cc(/C=C2\CCc3ccccc3C2=O)cc(OC)c1OC	n	n	n	u	n	n
O=C1CCCC2=C1C1(CCS(=O)(=O)C1)N=C(Nc1nc3ccccc3o1)N2 (configuration not stated)	n	x	u	x	x	x
CCOc1ccccc1Nc1nnc(SCc2nnc(-c3cc(OC)c(OC)c(OC)c3)o2)s1	u	n	16.4µM	n	n	n
COCCN1C(=O)/C(=C/c2ccc(OCc3ccc(C(=O)O)cc3)c(OC)c2)SC1=Nc1ccccc1	20.6µM	n	u	n	n	n
COc1cc(OC)cc(C(=O)Nc2ccc(S(=O)(=O)Nc3cnc4ccccc4n3)cc2)c1	n	n	n	n	x	n
Cc1nc(-c2ccc(C(=O)Nc3cccc(Br)c3)cc2)cs1	u	n	11.6µM	n	n	n
SMILES	A549 tox	TSG101-PTAP inh	Nrf2 inh	Nrf2 activator	miR-21 reporter	GRP78 ERSR act
CCOC(=O)/C=C(\C)N1N=C(c2ccccc2)CC1c1ccccc1 (configuration not stated)	n	n	u	12.6µM	n	n
O=C(Nc1ccc(Cl)cn1)c1cnn2c1NC(=C1CC1)C=C2C(F)F	x	x	x	x	x	n
O=C(Nc1nc(-c2ccccc2)cs1)c1ccco1	n	n	n	14.1µM	n	n
Cc1cc(-c2ccc(C)c(S(=O)(=O)Nc3cccc(C#N)c3)c2)on1	n	x	7.3µM	n	n	n
NC(=S)NN=C1c2cc(OCCN3CCOCC3)ccc2-c2ccc(OCCN3CCOCC3)cc21	16µM	n	16µM	n	u	n
CCOC(=O)c1cccc(NC(=O)c2cccnc2)c1	n	n	x	n	n	n
ON=C1c2cc(OCCN3CCCCC3)ccc2-c2ccc(OCCN3CCCCC3)cc21	u	n	n	n	n	n
CCn1cc(CN2CCOc3ccc(C(O)C4CCCCC4)cc3C2)c(C)n1 (configuration not stated)	x	x	x	x	x	n
O=C1CC(N2CCN(C/C=C/c3ccccc3)CC2)C(=O)N1CCc1ccccc1 (configuration not stated)	n	n	9.2µM	n	n	n
